Legend:
Experiment in all cases: log2 ratio of Biotin-Ahx-Ub-VS probe labelling (fragment/DMSO); higher = less target engagement (more negative = stronger competition), active = hit call of the paper (q ≤ 0.05, log2 ratio ≤ -1)
Conditions in all cases: compound concentration: 200 uM; treatment time: 3 h
[1] = target: T1, ALG13 (UniProt Q9NP73)
T1 sequence (whole entry): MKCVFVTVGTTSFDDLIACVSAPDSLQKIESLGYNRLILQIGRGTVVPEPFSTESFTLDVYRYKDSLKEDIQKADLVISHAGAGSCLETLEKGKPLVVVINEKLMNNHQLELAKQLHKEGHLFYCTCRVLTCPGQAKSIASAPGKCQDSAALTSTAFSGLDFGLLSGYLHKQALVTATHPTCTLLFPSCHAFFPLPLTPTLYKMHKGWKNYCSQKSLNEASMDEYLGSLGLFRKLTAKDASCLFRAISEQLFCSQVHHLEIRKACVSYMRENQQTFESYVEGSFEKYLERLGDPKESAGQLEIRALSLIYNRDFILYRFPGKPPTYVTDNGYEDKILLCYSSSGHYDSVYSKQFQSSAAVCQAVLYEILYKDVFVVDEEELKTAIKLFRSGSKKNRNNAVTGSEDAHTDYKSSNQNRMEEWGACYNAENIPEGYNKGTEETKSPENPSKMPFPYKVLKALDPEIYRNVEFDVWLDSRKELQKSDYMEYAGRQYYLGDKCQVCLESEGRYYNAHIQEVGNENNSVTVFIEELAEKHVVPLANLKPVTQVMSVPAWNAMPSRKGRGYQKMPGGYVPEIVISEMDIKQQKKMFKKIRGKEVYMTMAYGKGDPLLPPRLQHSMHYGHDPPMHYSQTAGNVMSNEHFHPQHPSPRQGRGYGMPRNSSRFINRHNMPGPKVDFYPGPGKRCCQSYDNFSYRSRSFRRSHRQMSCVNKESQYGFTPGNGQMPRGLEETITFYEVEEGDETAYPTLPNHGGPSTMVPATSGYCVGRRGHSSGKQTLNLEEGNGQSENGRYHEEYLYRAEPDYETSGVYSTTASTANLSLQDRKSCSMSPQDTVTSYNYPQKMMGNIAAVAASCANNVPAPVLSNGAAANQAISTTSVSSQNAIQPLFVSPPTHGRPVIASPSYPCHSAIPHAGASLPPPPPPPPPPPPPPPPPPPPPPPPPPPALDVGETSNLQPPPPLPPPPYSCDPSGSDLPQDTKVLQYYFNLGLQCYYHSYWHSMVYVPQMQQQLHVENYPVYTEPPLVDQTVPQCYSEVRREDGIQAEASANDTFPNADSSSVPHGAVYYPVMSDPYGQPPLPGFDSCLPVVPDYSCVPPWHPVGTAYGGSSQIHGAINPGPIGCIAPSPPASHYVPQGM
Outline: (§1)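 Global-median-normalised Spectronaut label-free quantities were compared by unpaired t-test, and values are average log2 ratios of fragment over vehicle. Only proteins with ≥2 unique peptides were used. HEK293T lysate (495 µg per sample) was treated in triplicate with fragment at 200 µM or vehicle for 3 h and then with Biotin-Ahx-Ub-VS at 0.5 µM final for 1 h. Labelled DUBs were then NeutrAvidin-enriched, digested with LysC and trypsin, and run by diaPASEF LC-MS/MS.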

[2] = target: ATXN3 (UniProt P54252)
Chain of ATXN3 (P54252 whole entry): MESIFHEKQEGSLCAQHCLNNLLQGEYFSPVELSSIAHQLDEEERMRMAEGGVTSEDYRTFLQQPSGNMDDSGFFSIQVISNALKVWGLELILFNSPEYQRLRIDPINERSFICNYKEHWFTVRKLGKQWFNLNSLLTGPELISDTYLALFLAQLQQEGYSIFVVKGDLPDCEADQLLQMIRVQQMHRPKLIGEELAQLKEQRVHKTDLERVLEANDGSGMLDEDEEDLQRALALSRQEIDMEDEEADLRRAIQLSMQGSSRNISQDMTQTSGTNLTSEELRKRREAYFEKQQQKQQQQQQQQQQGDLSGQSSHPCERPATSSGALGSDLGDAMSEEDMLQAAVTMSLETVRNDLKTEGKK
Outline: as §1

[3] = target: T2, BAP1 (UniProt Q92560)
T2 sequence (whole entry): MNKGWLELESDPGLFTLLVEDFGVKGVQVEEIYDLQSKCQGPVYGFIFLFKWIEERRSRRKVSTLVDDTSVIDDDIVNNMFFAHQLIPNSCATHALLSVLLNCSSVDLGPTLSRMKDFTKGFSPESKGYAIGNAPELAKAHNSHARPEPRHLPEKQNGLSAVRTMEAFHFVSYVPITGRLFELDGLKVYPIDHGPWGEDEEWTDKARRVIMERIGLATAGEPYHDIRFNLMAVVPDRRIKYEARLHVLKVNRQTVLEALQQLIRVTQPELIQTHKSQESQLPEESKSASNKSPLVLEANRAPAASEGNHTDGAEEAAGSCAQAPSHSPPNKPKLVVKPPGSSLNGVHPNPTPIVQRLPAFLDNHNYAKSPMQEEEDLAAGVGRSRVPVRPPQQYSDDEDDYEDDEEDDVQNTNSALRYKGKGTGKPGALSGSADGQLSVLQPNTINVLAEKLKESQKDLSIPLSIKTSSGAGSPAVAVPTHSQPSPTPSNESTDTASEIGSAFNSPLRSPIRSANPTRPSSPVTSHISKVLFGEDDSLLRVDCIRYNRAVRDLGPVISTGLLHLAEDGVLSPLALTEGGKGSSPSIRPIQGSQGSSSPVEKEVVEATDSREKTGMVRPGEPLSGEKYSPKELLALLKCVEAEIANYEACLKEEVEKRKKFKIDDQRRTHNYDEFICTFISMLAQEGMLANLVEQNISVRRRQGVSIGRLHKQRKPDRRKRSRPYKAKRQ
Outline: as §1

[4] = target: EIF3F (UniProt O00303)
Chain of EIF3F (O00303 whole entry): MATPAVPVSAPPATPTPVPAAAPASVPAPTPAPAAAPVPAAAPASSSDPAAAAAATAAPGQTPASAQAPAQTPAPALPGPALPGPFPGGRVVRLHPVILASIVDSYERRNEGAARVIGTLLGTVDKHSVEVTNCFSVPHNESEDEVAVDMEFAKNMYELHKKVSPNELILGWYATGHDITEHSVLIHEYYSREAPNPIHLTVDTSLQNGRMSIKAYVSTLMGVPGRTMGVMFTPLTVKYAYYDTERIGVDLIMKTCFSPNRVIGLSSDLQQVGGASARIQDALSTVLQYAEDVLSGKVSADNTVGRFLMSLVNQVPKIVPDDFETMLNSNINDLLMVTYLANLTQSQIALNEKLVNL
Outline: as §1

[5] = target: EIF3H (UniProt O15372)
Chain of EIF3H (O15372 whole entry): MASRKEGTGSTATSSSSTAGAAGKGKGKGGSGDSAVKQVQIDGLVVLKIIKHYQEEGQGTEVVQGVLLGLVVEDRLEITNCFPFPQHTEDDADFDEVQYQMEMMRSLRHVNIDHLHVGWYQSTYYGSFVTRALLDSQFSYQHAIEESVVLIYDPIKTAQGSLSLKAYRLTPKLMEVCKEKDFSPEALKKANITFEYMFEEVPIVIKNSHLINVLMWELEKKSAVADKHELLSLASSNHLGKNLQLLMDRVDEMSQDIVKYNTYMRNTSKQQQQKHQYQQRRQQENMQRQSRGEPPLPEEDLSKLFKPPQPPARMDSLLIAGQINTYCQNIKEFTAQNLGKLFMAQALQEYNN
Outline: as §1

[6] = target: T3, FAM105A (UniProt Q9NUU6)
T3 sequence (whole entry): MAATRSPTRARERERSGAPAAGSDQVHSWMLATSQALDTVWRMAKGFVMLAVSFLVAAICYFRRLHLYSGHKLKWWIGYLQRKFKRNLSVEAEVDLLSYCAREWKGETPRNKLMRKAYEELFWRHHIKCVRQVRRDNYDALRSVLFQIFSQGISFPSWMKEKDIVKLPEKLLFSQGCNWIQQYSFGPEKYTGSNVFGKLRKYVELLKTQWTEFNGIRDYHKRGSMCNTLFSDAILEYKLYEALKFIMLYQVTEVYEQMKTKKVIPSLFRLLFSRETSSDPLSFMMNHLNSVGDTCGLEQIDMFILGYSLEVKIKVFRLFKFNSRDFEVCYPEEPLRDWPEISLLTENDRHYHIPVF
Outline: as §1

[7] = target: OTUB1 (UniProt Q96FW1)
Chain of OTUB1 (Q96FW1 whole entry): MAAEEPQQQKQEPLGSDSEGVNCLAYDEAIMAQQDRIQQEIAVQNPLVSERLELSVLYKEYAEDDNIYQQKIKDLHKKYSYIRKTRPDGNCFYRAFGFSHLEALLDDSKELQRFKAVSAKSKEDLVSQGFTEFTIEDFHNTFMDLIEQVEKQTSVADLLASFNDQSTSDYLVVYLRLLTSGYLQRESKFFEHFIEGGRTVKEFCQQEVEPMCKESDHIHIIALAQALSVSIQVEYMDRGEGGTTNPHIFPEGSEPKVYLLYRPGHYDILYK
Outline: as §1

[8] = target: T4, OTUD4 (UniProt Q01804)
T4 sequence (whole entry): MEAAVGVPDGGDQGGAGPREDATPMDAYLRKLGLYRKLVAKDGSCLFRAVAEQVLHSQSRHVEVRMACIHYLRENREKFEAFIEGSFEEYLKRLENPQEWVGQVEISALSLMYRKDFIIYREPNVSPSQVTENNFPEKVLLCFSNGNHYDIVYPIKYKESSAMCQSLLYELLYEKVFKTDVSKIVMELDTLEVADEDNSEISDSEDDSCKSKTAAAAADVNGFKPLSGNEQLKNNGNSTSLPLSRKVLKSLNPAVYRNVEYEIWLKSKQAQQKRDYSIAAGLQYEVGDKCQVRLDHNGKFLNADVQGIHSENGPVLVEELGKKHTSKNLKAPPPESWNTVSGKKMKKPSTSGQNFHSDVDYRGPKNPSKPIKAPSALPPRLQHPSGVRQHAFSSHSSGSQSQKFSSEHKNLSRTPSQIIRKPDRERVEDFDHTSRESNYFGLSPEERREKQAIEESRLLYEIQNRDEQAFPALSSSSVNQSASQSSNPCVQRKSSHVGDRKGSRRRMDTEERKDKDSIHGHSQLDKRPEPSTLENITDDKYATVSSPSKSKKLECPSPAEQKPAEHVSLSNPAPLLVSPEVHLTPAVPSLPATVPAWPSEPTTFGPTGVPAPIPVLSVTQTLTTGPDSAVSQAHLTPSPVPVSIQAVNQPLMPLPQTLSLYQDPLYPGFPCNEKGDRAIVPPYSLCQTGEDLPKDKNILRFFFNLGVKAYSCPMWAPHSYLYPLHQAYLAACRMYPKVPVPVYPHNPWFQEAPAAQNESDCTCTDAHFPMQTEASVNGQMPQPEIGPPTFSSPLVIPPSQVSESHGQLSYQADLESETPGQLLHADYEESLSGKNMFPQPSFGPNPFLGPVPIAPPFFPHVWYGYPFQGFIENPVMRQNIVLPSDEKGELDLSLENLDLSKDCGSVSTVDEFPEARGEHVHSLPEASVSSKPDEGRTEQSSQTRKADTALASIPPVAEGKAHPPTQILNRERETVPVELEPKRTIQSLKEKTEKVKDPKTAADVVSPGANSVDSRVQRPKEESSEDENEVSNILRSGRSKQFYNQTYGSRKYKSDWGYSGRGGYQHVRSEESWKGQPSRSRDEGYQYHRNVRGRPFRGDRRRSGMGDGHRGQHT
Outline: as §1

[9] = target: T5, OTUD5 (UniProt Q96G74)
T5 sequence (whole entry): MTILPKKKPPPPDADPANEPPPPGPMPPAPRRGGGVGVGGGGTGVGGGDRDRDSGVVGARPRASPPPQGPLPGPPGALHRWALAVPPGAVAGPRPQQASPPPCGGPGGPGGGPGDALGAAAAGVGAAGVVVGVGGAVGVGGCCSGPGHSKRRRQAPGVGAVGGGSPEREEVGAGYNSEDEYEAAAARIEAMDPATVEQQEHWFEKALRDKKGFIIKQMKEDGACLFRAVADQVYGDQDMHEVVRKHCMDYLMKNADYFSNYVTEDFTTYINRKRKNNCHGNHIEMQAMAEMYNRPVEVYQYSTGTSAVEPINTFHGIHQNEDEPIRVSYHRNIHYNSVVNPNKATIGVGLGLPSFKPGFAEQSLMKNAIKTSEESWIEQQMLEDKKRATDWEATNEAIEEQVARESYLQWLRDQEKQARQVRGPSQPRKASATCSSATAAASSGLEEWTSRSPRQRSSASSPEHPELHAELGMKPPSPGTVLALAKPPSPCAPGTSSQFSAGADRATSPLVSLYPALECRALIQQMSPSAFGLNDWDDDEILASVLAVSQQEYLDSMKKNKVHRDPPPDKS
Outline: as §1

Measured: log2 ratio of Biotin-Ahx-Ub-VS probe labelling

O=C(CCl)NCCC1=CCCCC1
inactive: [1] 0.121 | [2] -0.135 | [3] -0.56 | [4] -0.0695 | [5] 0.0525 | [6] -0.125 | [7] 0.147 | [8] -0.135 | [9] -0.0425
